Results reported in PubChem BioAssay AID1030 (National Center for Advancing Translational Sciences (NCATS), 2008).
About 16,000 (7.3%) of roughly 220,000 compounds were called active. Entries that show only a call come without a potency. Another 25% or so got no clear call; they are omitted. The sample holds actives, similar compounds and a random draw of the others, so the mix is not that of the screen. Values without a mark were called inactive. Calls come from the whole dose curve; as a rule, active = well fitted inhibition curve with a large enough effect (not every such curve was filed as active); inconclusive = small, poorly fitted or top-dose-only effect, or another doubt; inactive = no such curve, though single readings can be large or run the other way.
Potency is the fitted concentration of half-maximal effect.

The compounds below were run against Aldehyde dehydrogenase 1A1 (Homo sapiens) (UniProt P00352) (assay: qHTS Assay for Inhibitors of Aldehyde Dehydrogenase 1 (ALDH1A1)). Details: Purified ALDH1A1, NADH fluorescence, propionaldehyde substrate; series mostly up to 75.3 µM.
Sequence of Aldehyde dehydrogenase 1A1 (Homo sapiens) (P00352 whole entry, looked up): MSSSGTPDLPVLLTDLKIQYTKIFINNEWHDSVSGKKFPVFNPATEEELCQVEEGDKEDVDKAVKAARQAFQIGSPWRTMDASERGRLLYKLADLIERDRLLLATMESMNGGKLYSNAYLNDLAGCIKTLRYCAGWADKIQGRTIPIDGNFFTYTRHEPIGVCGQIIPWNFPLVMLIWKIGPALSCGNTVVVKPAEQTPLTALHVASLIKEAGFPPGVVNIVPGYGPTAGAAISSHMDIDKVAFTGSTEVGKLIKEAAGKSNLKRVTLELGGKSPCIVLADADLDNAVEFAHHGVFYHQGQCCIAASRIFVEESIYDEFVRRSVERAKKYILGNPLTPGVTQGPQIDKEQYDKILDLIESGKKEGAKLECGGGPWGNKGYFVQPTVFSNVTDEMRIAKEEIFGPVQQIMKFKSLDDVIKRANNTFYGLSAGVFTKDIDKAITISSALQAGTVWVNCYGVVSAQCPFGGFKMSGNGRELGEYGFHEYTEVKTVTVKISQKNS
For `Cc1ccc(S(=O)(=O)NC2(C(F)(F)F)NC(=O)N(CCc3ccccc3)C2=O)cc1` (stereo unspecified), the Potency was “inactive”. For `Cc1ccc(OCc2n[nH]c(=S)n2-c2ccc(C)cc2)cc1`, the Potency was “inactive”. For `CSCCNCc1cn(-c2ccc(F)cc2F)nc1-c1ccccc1C`, the Potency was 35.5 µM (active). With `CCCCC/C=C\C/C=C\CCCCCCCCCC(=O)NCC(=O)O` the Potency was “inactive”. With `COC(=O)C1=C(C(=O)OC)[C@@H]2N(C)c3ccccc3[C@@]23C[C@@H](C(=O)OC)N(S(=O)(=O)c2ccc(Br)cc2)C3=N1` the activity, negative = inhibition was 6.9% [at 13.5 µM]. With `O=C(CSc1nnc2ccccn12)c1ccccc1` the Potency was 10 µM (active). With `Nc1ccc(C(=O)NCc2ccccc2)cc1` the Potency was “inactive”. In the case of `CCN(CC)S(=O)(=O)c1cccc(-c2n[nH]c(=S)n2/N=C/c2ccc(C(=O)OC)cc2)c1`, the Potency is reported as 22.4 µM (active). With `CC(=O)COc1ccc2c(-c3ccccc3)cc(=O)oc2c1` the Potency was 6.31 µM (active). In the case of `O=C(O)c1ccc(/C=N/NC(=S)NCc2ccccc2)cc1`, the Potency is reported as “inactive”. In the case of `OC(COCCC12CC3CC(CC(C3)C1)C2)CN1CCCCC1` (stereo unspecified), the Potency is reported as 20 µM (active). With `C=CCO/N=C/C1=C(O)C(C(=O)OC)C(C)(C)CC1=O` (stereo unspecified) the Potency was “inactive”. With `COC(=O)C(C)Sc1nc2c(c(=O)n(C)c(=O)n2C)n1Cc1cccc(C)c1` (stereo unspecified) the Potency was 12.6 µM (active). Compound `COC(=O)CC1c2ccccc2C(Cc2ccc(OC)cc2)=C(C)N1C(=O)OC` (stereo unspecified) has an activity, negative = inhibition of -1.14% [at 13.5 µM]. With `O=C(NCC1CCN(Cc2ccccc2Cl)CC1)Nc1cccc(Cl)c1` the Potency was “inactive”. With `Cc1ccc(Cc2cnc(NC(=O)/C(C#N)=C/c3ccc(-c4cccc([N+](=O)[O-])c4)o3)s2)cc1` the Potency was “inactive”. For `CC(=O)NC1C(Oc2ccc(C=O)cc2)OC(COC(C)=O)C(OC(C)=O)C1OC(C)=O` (stereo unspecified), the Potency was 3.55 µM (active). With `C[N+]1(CC(O)COc2ccccc2)CCN(C(=O)c2ccc([N+](=O)[O-])cc2)CC1` (stereo unspecified) the Potency was “inactive”. `CN1CCN(CCCCOc2ccccc2-c2ccccc2)CC1` was tested, and the Potency was 10 µM (active). `Cc1ccnc(NS(=O)(=O)c2ccc(NC(=O)c3ccc(S(=O)(=O)N4CCOCC4)cc3)cc2)n1` was tested, and the Potency was “inactive”. With `CCCN(C(=O)CSc1nnnn1C)c1c(N)n(Cc2ccccc2)c(=O)[nH]c1=O` the Potency was “inactive”. In the case of `O=C(c1cccc([N+](=O)[O-])c1)N1CCN(C(=O)c2ccco2)CC1`, the Potency is reported as “inactive”. With `CC(O)C(NS(=O)(=O)c1ccc(Cl)cc1)C(=O)OCc1cc([N+](=O)[O-])cc2c1OCOC2` (stereo unspecified) the Potency was “inactive”. For `O=C(O)C[C@@H]1NC(=O)[C@H](Cc2ccccc2)NC1=O`, the Potency was “inactive”. With `Cc1cccc(N2C(=O)SC(N(CC(=O)O)c3cccc(C)c3)C2=O)c1` (stereo unspecified) the Potency was 14.1 µM (active). With `Cc1cc(C)n(CC(=O)Nc2ccc([N+](=O)[O-])cc2)n1` the Potency was “inactive”. In the case of `COc1ccc(-n2nnnc2SCC(=O)NCc2cccs2)cc1`, the Potency is reported as “inactive”. With `O=C(Nc1ccc(S(=O)(=O)Nc2ncccn2)cc1)c1cncc(Br)c1` the Potency was “inactive”. For `Clc1ccc(-c2cc(-c3ccccn3)on2)c(Cl)c1`, the Potency was “inactive”. `Nc1c(NCCc2ccccc2)c2ccccc2oc1=O` was tested, and the Potency was “inactive”. With `CCc1nnc(NS(=O)(=O)c2ccc(N=Cc3c(C)[nH]n(-c4ccc(C)cc4)c3=O)cc2)s1` the Potency was “inactive”. In the case of `CNC(=S)N/N=C/c1cn(Cc2ccc(C)cc2)c2ccccc12`, the Potency is reported as “inactive”. For `CCC(C)NCC(=O)Nc1ccc([N+](=O)[O-])cc1C(=O)Nc1ccccc1F` (stereo unspecified), the Potency was “inactive”. In the case of `CCn1c(O)c(N=NC(=O)c2cccc(S(=O)(=O)N3CCCCC3)c2)c2ccccc21`, the Potency is reported as “inactive”. `O=C(O)c1ccccc1-c1ccccc1C(=O)NCc1cccnc1` was tested, and the Potency was “inactive”. In the case of `CN1CCN(c2ccc(S(=O)(=O)Nc3ccccc3)cc2[N+](=O)[O-])CC1`, the Potency is reported as “inactive”. For `COc1cc(OC)nc(NC(=O)CCl)n1`, the Potency was “inactive”. With `O=C(O)CCSc1nnc(-c2ccccc2)n1-c1ccccc1` the Potency was “inactive”. For `COc1ccccc1C(=O)Nn1c(-c2cccs2)nc2ccccc2c1=O`, the Potency was “inactive”. For `Fc1ccc(Nc2nnns2)cc1`, the Potency was 2 µM (active). With `COc1ccc(S(=O)(=O)N(C)C)cc1NC(=O)CSc1ncccn1` the Potency was “inactive”. In the case of `Cc1cccc(N2C(=O)SC(SC(=Nc3ccccc3)Nc3ccccc3)C2=O)c1` (stereo unspecified), the Potency is reported as 15.8 µM (active). In the case of `COc1ccc(N2CCN(CCCNC(=O)C3CCN(S(=O)(=O)N4CCOCC4)CC3)CC2)cc1`, the Potency is reported as “inactive”. `CNc1nnc(-c2ccco2)s1` was tested, and the Potency was “inactive”. `CC(C)C[C@H](NC(=O)[C@H](O)[C@H](N)Cc1ccccc1)C(=O)O` was tested, and the Potency was “inactive”. With `COc1ccc(C(=O)Nc2ccc(F)cc2F)cc1` the Potency was “inactive”. In the case of `O=C(CN1CCN(C(=O)c2ccco2)CC1)Nc1ccc(Cl)c(C(F)(F)F)c1`, the Potency is reported as 17.8 µM (active). In the case of `CN1CCN(C(=O)N2c3ccccc3CCc3ccccc32)CC1`, the Potency is reported as “inactive”. In the case of `COc1ccc(OC)c2[nH]c(=O)c(CCNC(=O)C(=O)c3c[nH]c4ccccc34)cc12`, the Potency is reported as “inactive”. With `CCN(CC)S(=O)(=O)c1ccc(N2CCOCC2)c(C(=O)O)c1` the Potency was “inactive”. For `Cc1ccc2c(C(=O)CN3CCCC3)c(C)[nH]c2c1`, the Potency was “inactive”. With `CCOC(=O)NCc1ccc2c(c1)OCO2` the Potency was “inactive”. `NC(=O)C1=C[C@H](c2csc3ccccc23)C[C@H](OCc2ccc(CO)cc2)O1` was tested, and the Potency was 8.91 µM (active). In the case of `Cc1csc(NC(=O)CSc2ccc(-c3ccc(F)cc3)nn2)n1`, the Potency is reported as “inactive”. With `COCC(C)NC(=O)COc1nncc2ccccc12` (stereo unspecified) the Potency was “inactive”. In the case of `COC(=O)C/C=C/[C@@H](C)[C@H](NC(=O)OCC(Cl)(Cl)Cl)c1ccccc1`, the Potency is reported as “inactive”. With `CCn1c(CNC(=O)c2ccc(OC)c(OC)c2)nnc1SCC(=O)Nc1ccccc1` the Potency was “inactive”. For `O=C(CCN1CCN(c2ccccc2)CC1)NNC(=S)Nc1ccccc1`, the Potency was “inactive”. For `C=CCNc1scc(-c2ccccc2)[n+]1CC=C`, the Potency was “inactive”. `O=C(NCc1ccccc1)C1=C[C@@H](c2ccc(C(F)(F)F)cc2)C[C@@H](OCc2ccc(CO)cc2)O1` was tested, and the Potency was “inactive”. For `Cc1noc(C)c1CCC(=O)O`, the Potency was “inactive”. `CC(C)C(=O)Nc1cccc(NC(=O)c2ccc([N+](=O)[O-])cc2Cl)c1` was tested, and the Potency was “inactive”. In the case of `Cn1ccc(NC(=O)Nc2ccc(Cl)cc2)n1`, the Potency is reported as “inactive”. `COc1cc(/C=C/CO)cc(OC)c1O[C@@H]1O[C@H](CO)[C@@H](O)[C@H](O)[C@H]1O` was tested, and the Potency was “inactive”. With `NC1=NC2(CCCCC2)N(c2ccc(F)cc2F)C(N)=N1` the Potency was “inactive”. With `Cc1cccc(C(=O)N2CCCN(C(=O)c3cccc(C)c3)CC2)c1` the Potency was “inactive”. For `COc1ccc(CCNC(=O)COC(=O)Cc2cc(OC)c(OC)c(OC)c2)cc1`, the Potency was “inactive”. `O=C(/C=C/c1ccc(Cl)cc1)Nc1ccc(S(=O)(=O)Nc2ncccn2)cc1` was tested, and the Potency was “inactive”. `Cc1ccc2nc(C)cc(N/N=C/c3ccc(F)cc3)c2c1` was tested, and the Potency was “inactive”. In the case of `COC(=O)c1ccc(NCC(=O)c2ccccc2)cc1`, the Potency is reported as 11.2 µM (active). In the case of `CCOc1cccc(/C(O)=C2/C(=O)C(=O)N(CCOC)C2c2ccncc2)c1` (stereo unspecified), the Potency is reported as “inactive”. `COc1ccc(NC(=O)c2ccccc2[N+](=O)[O-])cc1OC` was tested, and the Potency was “inactive”. With `COc1ccc(N2C(=O)CC(SC(C)C)C2=O)cc1` (stereo unspecified) the Potency was “inactive”. `CC(=O)NCCC(=O)Nc1cc(S(=O)(=O)N2CCOCC2)ccc1N1CCOCC1` was tested, and the Potency was “inactive”. `CCOC(=O)CCC(=O)OCC(=O)NC(C)C1CC2CCC1C2` (stereo unspecified) was tested, and the Potency was 15.8 µM (active). With `COc1ccccc1/C=C/C=N/n1c(-c2ccc(Cl)cc2Cl)n[nH]c1=S` the Potency was 20 µM (active). In the case of `COCCNS(=O)(=O)c1cc(Br)ccc1OC`, the Potency is reported as “inactive”. With `COc1ccc(/C(O)=C2/C(=O)C(=O)N(CCCN(C)C)C2c2ccccc2)cc1OC` (stereo unspecified) the Potency was “inactive”. `COc1cc(OC)nc(N/N=C(\c2ccccc2)c2ccncc2)n1` was tested, and the Potency was “inactive”. `Cc1ccc(S(=O)(=O)NCC(=O)N(CC(=O)NC2CCCCC2)Cc2ccco2)cc1` was tested, and the Potency was 17.8 µM (active). For `O=C1c2ccccc2C(Nc2ccc3c(c2)OCCO3)N1Cc1ccco1` (stereo unspecified), the Potency was 7.08 µM (active). With `O=C(NCc1ccco1)C1CCCN(S(=O)(=O)c2ccccc2)C1` (stereo unspecified) the Potency was “inactive”. `CCOC(=O)C1(Cc2ccc(Cl)cc2)CCN(C(=O)C2=NNC(=O)CC2)CC1` was tested, and the Potency was “inactive”. `CCOC(=O)c1c(NC(=O)/C=C/c2ccco2)sc(C)c1C` was tested, and the Potency was “inactive”. With `[O-][n+]1c2c(nn1-c1ccc(Cl)c(Cl)c1)-c1nonc1CC2` the Potency was “inactive”. `CCCCC(=O)Nc1ccc(C(=O)Nc2cc(C(F)(F)F)ccc2Cl)cc1` was tested, and the Potency was “inactive”. With `COC(=O)c1cn(C(=O)c2ccc(Cl)cc2)c2ccccc12` the Potency was “inactive”. With `COc1ccc(-c2nc3c(c4c2C[C@H](c2ccccc2)OC4)CN(C(=O)c2cccnc2)CC3)c(C)c1` the Potency was 0.355 µM (active). `Cc1ccccc1NC(=O)Nc1ccccc1N1CCCCC1` was tested, and the Potency was “inactive”. With `COC(=O)C1=C(C)N(C(C)c2ccccc2)C(=O)/C1=C\c1ccco1` (stereo unspecified) the Potency was “inactive”. With `CCn1c(SCC(=O)N/N=C/C=C/c2ccccc2[N+](=O)[O-])nnc1-c1ccccc1` the Potency was 7.94 µM (active). For `CCOC(=O)Cc1cc(=O)[nH]c(=O)[nH]1`, the Potency was “inactive”. `COc1cc2nc(CN(C)Cc3ccc(F)cc3)[nH]c(=O)c2cc1OC` was tested, and the Potency was “inactive”. For `CSc1nsc(SC)c1NC(=O)OC1CCCCC1`, the Potency was 20 µM (active). With `COc1ccc(C(=O)NNS(=O)(=O)c2ccc(C)cc2)cc1` the Potency was “inactive”. `Cc1ccc(OCC(=O)Nc2ccc(S(=O)(=O)Nc3ccccn3)cc2)cc1` was tested, and the Potency was “inactive”. With `Cc1cc(C)c2nc(-c3cccnc3)cc(C(=O)Nc3ccc(S(=O)(=O)Nc4onc(C)c4C)cc3)c2c1` the Potency was “inactive”. `COc1ccc(NC(=O)C(C)SCc2ccccc2)cc1` (stereo unspecified) was tested, and the Potency was “inactive”. `Cc1cccc(C(=O)OCC(=O)NCC(C)C)c1O` was tested, and the Potency was “inactive”. `CCCn1c(SCC(=O)c2ccc3c(c2)OCCO3)nnc1C(C)C` was tested, and the Potency was 20 µM (active). In the case of `Cc1c(Cl)c([N+](=O)[O-])nn1CCCC(=O)NC(C)c1ccccc1` (stereo unspecified), the Potency is reported as “inactive”. For `O=C(NC1CCCCC1)C1CCCN(S(=O)(=O)c2ccc(Br)s2)C1` (stereo unspecified), the Potency was “inactive”. In the case of `NC(=O)Cn1nc([N+](=O)[O-])nc1Oc1ccc(Br)cc1`, the Potency is reported as “inactive”. For `O=C(NCCc1ccco1)c1nn(Cc2ccccc2)c(=O)c2ccccc12`, the Potency was 17.8 µM (active). `O=C(COC(=O)c1ccc(F)cc1)Nc1nc2ccc([N+](=O)[O-])cc2s1` was tested, and the Potency was “inactive”. `COc1ccc2nc(Nc3nc(-c4ccncc4)cs3)sc2c1` was tested, and the Potency was “inactive”.
